This note sets out measurements from PubChem BioAssay (NCI).

A short description of assay [1]: NCI Yeast Anticancer Drug Screen. Data for the rad50 strain (AID 155).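 Note: 0% = growth of vehicle-only cultures of the same strain.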 The settings on record: S. cerevisiae rad50 strain growth inhibition; at 50.0 µM; active compounds read high. The method, boiled down: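 A DNA repair-deficient yeast mutant serves as the test organism; compound-induced growth inhibition is calculated against vehicle-treated cells.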
Assay [2] in a line: NCI Yeast Anticancer Drug Screen. Data for the mec2-1 strain (AID 157). The settings on record: S. cerevisiae mec2-1 strain, at 50.0 µM, active compounds read high. The essentials: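 Yeast mec2-1 mutant treated with compound. Readout: growth inhibition vs vehicle controls.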
The nature of assay [3]: NCI Yeast Anticancer Drug Screen. Data for the sgs1 mgt1 strain (AID 161).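 Note: 0% = growth of cultures given vehicle only.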 Particulars: S. cerevisiae sgs1 mgt1 strain, at 50.0 µM, active compounds read high. The essentials:
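Test agents were incubated with a DNA-repair-mutant yeast strain. Growth was then read and compared against vehicle-treated controls.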

Assay [4] can be described thus: NCI Yeast Anticancer Drug Screen. Data for the cln2 rad14 strain (AID 165).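 Note: 0% = growth equal to vehicle treated cultures.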 The settings on record: S. cerevisiae cln2 rad14 strain, at 50.0 µM, active compounds read high. The essentials: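 cln2 rad14 yeast strain; compound exposure; growth inhibition read vs vehicle controls.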
Assay [5] can be described thus: NCI Yeast Anticancer Drug Screen. Data for the bub3 strain (AID 167). The settings on record: S. cerevisiae bub3 mutant strain, at 50.0 µM, active compounds read high. The essentials:
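Inhibition values come from growth of compound-treated mutant yeast normalised to vehicle-treated controls.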

Assay [6] can be described thus: NCI Yeast Anticancer Drug Screen. Data for the mlh1 rad18 strain (AID 175). The settings on record: S. cerevisiae mlh1 rad18 strain growth inhibition; at 50.0 µM; active compounds read high. The method, boiled down: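 Yeast w/ defined DNA-repair lesions; compound exposure; growth vs vehicle controls → % inhibition.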

SMILES strings stand for the structures. The panel holds about 79,000 compounds, 15% with a hit somewhere; the sample as a whole holds those more often. A number with no mark means an inactive call. Active and inactive are the calls of the source. Cut-off read from the data, not from the text of the source: active = growth inhibition above about 70%; inactive = the rest.

Regarding `Clc1cc(OC2C3CC4CC(C3)CC2C4)nc(Cl)n1` (centres undefined), the growth inhibition is 8.45% in assay [1]; 1.45% in assay [2]; 27.7% in assay [3]; -1.1% in assay [4]; 16.3% in assay [5]; 65.8% in assay [6].
Regarding `CN(Cc1ccccc1)N=NCc1ccccc1`, the growth inhibition in assay [1] was 15.8%; in assay [2], -15.8%; in assay [3], -20.4%; in assay [4], 3.35%; in assay [5], 3.65%; in assay [6], -9.7%.
Consider `CC(C)(C(=O)c1cccnc1)c1cccnc1`, for which the growth inhibition in assay [1] is 4.25%; in assay [2] it was -9.25%; in assay [3] it was 17.1%; in assay [4] it was 2.3%; in assay [5] it was 17.1%; in assay [6] it was 12.7%.
Regarding `CCOc1ccc(/C=C\C(=O)O)cc1`, the growth inhibition is -1.9% in assay [1]; -19.6% in assay [2]; 8.5% in assay [3]; -5.75% in assay [4]; 1.25% in assay [5]; 1.55% in assay [6].
Regarding `CC1/C(=N/Nc2ccc([N+](=O)[O-])cc2)CC2C3(C)CCC2(C(C)C(=O)O)C(=O)C13` (centres undefined), the growth inhibition in assay [1] was 78% (active); in assay [2] it was 33.4%; in assay [3], 83.5% (active); in assay [4] it was 45.7%; in assay [5] it was 44.8%; in assay [6], 88.7% (active).
Turning to `CC(C)SSC(=O)N1CCCC1C(=O)O` (centres undefined), the growth inhibition was -1.6% in assay [1]; 3.05% in assay [2]; -5.45% in assay [3]; -30.9% in assay [4]; -1% in assay [5]; -1.7% in assay [6].
Take `O=C1c2ccccc2CN1c1ccc(O)cc1`: the growth inhibition in assay [1] is 5.65%; in assay [2] it was 1.5%; in assay [3] it was -14.8%; in assay [4] it was 20.9%; in assay [5] it was -1.2%; in assay [6], 16.9%.
For the compound `Nc1ccc(N)c(C(=O)O)c1`, the growth inhibition in assay [1] is -9.35%; in assay [2], 15.1%; in assay [3], 1.1%; in assay [4], -2.5%; in assay [5] it was -12.6%; in assay [6], -8.9%.
Turning to `CC1CCCN(C(=O)Nc2ccccc2)C1` (centres undefined), the growth inhibition in assay [1] is 14.4%; in assay [2] it was -0.8%; in assay [3] it was -10.2%; in assay [4], 10.4%; in assay [5] it was 4.65%; in assay [6], 1.15%.
Consider `Cc1c(C(N)=O)c(-c2ccccc2)c(-c2ccccc2)n1Nc1ccccc1`, for which the growth inhibition in assay [1] is 16.9%; in assay [2], -2.65%; in assay [3], 13.7%; in assay [4], 11.9%; in assay [5], -5.05%; in assay [6], 23.7%.
For the compound `CCC(=O)Oc1cc(C(C)(C)C)c(OC(=O)CC)cc1C(C)(C)C`, the growth inhibition in assay [1] is 3.45%; in assay [2], -13.9%; in assay [3] it was 10.6%; in assay [4], 12.3%; in assay [5] it was 10.9%; in assay [6] it was 35.4%.
Turning to `CC1OC(OC2C(CO)OC(O[C@H]3CC[C@@]4(C)C(=CC[C@H]5[C@@H]6C[C@@H]7O[C@]8(CC[C@@H](C)CN8)[C@@H](C)[C@@H]7[C@@]6(C)CC[C@@H]54)C3)C(O)C2O)C(O)C(O)C1O` (some centres undefined), the growth inhibition is -17.1% in assay [1]; -26.6% in assay [2]; -0.75% in assay [3]; 15.2% in assay [4]; 6.1% in assay [5]; 1.7% in assay [6].
Consider `C[S+]1CC2C3CC(C#N)C(C3)C2C1` (centres undefined), for which the growth inhibition in assay [1] is 2.4%; in assay [2] it was 11.2%; in assay [3], 2.95%; in assay [4] it was -28.1%; in assay [5] it was -1.85%; in assay [6], 16.9%.
`Cc1ccc(NCC(O)CN2CCCC2)cc1` (centres undefined): the growth inhibition was 12.3% in assay [1]; 5.35% in assay [2]; 12.5% in assay [3]; -26.4% in assay [4]; -14.9% in assay [5]; 12.1% in assay [6].
Consider `CN/C=C(/OCc1ccccc1)c1ccc(O)c(O)c1`, for which the growth inhibition in assay [1] is 2.2%; in assay [2] it was 0.9%; in assay [3], 3.05%; in assay [4] it was -6%; in assay [6], 19.2%.
The corresponding values for `CCCN(Cc1ccccc1)CC(O)c1ccc(Cl)cc1` (centres undefined) are 0.95%, 3.5%, 32.2%, 2.95% and 20.1%.
For the compound `CCCCCC(=O)/C=C/CC(CCCCCCC#N)C(CC(OC)OC)[N+](=O)[O-]` (centres undefined), the growth inhibition is -42.2% in assay [1]; -24.2% in assay [2]; 0.9% in assay [3]; 14.3% in assay [4]; -37.4% in assay [6].
For `CCOC(=O)Nc1ccc([N+](=O)[O-])cc1[N+](=O)[O-]`, the growth inhibition was 15.9% in assay [1]; -0.45% in assay [2]; 16.2% in assay [3]; 14.8% in assay [4]; 13.2% in assay [6].
For the compound `CC1CCCN2C(=O)CN(Cc3ccccc3)CC(=O)N12` (centres undefined), the growth inhibition in assay [1] is 9.85%; in assay [2], -3.3%; in assay [3] it was -8.55%; in assay [4], 13.4%; in assay [6], -4.45%.
The corresponding values for `O=C(NCCCCCCNC(=O)NCc1ccc(Cl)c(Cl)c1)NCc1ccc(Cl)c(Cl)c1` are 13.6%, 4%, -3.8%, -3.8% and 16.9%.
The corresponding values for `Cc1c(C(=O)OCCCl)c(=O)n(-c2ccccc2)n1C` are -43.4%, -56.2%, 4.7%, 19.6% and -0.55%.
For `COc1ccc(CCNC(=O)CC2CCN(Cc3ccccc3)CC2)cc1OC`, the growth inhibition in assay [1] is 3.65%; in assay [2] it was 1.15%; in assay [3], 5.2%; in assay [4], -3.75%; in assay [6], -1.5%.
